# Where “and” joins values, the source holds several entries; their conditions need not be identical. Identical values can stand only once. Inconclusive results are not listed. More than one record can exist for a structure, and the calls need not agree. Calls of active or inactive are those of the source. The calls were made as follows: active = hit-call score of the fitted dose curve at least 0.9, where 1 is the maximum; inconclusive = response in the unintended direction; inactive = score below 0.9.
# What was measured:
# [1] = ATG_M_06_XSP2: Attagene TRANS-FACTORIAL Multi-Species (XSP2) HepG2 Assay for M06 Transcription Factor (Internal Marker) (AID 2283811);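 also: internal background marker reporter mRNA measured by RT-PCR and capillary electrophoresis; hits are increases in signal above the DMSO baseline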
# Method in brief: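 HepG2 cells transiently transfected with GAL4-UAS multi-reporter constructs, dosed 24 h with 3 nM 6-alpha-fluorotestosterone plus 1.5 nM norgestrel present to stimulate androgen receptor. Reporter mRNA quantified by RT-PCR, 6-FAM labelling, HpaI digestion and capillary electrophoresis; gain-of-signal fitted versus DMSO baseline.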
# [2] = tested on: turtle Estrogen Receptor (ERa), gene 101933533; assay: ATG_trERa_XSP2: Attagene TRANS-FACTORIAL Multi-Species (XSP2) HepG2 Assay for turtle Estrogen Receptor (ERa) (AID 2283812);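 also: human HepG2 liver cells transiently expressing turtle ERa-Gal4 chimeric receptor; actives raise reporter signal above DMSO so AC50 reflects agonist activity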
# Method in brief: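 HepG2 cells transiently transfected with GAL4-UAS reporter units expressing turtle ERa-Gal4 chimera. Reporter mRNA measured after 24 h dosing by RT-PCR, fluorescent labelling and capillary electrophoresis; gain of signal fitted versus DMSO.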
# [3] = molecular target: Estrogen receptor beta (Homo sapiens) (UniProt Q92731); assay: ATG_hERb_XSP2: Attagene TRANS-FACTORIAL Multi-Species (XSP2) HepG2 Assay for human Estrogen Receptor (ERb) (AID 2283813);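 also: actives raise reporter mRNA above DMSO so AC50 reflects agonist induction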
# Method in brief: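 HepG2 cells transiently transfected with GAL4-UAS reporter units and chimeric human ERb-Gal4, 24 h exposure. Reporter mRNA quantified by RT-PCR with FAM labelling, HpaI digestion and capillary electrophoresis; gain of signal versus DMSO.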
# [4] = molecular target: GAL4 Transcription Factor (Internal Marker), GAL4 (gene 855828) (UniProt P04386); assay: ATG_GAL4_XSP2: Attagene TRANS-FACTORIAL Multi-Species (XSP2) HepG2 Assay for GAL4 Transcription Factor (Internal Marker) (AID 2283814);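 also: GAL4 reporter mRNA background control in MRTU transfected cells not a receptor target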
# Method in brief: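 HepG2 cells transiently transfected with GAL4-UAS reporter units, stimulated with 3 nM 6-alpha-fluorotestosterone plus 1.5 nM norgestrel, dosed 24 h. Reporter mRNA by RT-PCR/capillary electrophoresis; gain-of-signal fit versus DMSO, background control.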
# [5] = molecular target: zebrafish Estrogen Receptor (ER1), esr1 (gene 259252) (UniProt P57717); assay: ATG_zfER1_XSP2: Attagene TRANS-FACTORIAL Multi-Species (XSP2) HepG2 Assay for zebrafish Estrogen Receptor (ER1) (AID 2283816)
# Method in brief: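 HepG2 cells transiently transfected with a GAL4-UAS reporter and a chimeric zebrafish ER1-Gal4 construct, dosed 24 h. Reporter mRNA quantified by RT-PCR, labelling, HpaI digestion and capillary electrophoresis, relative to DMSO.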
# [6] = molecular target: chicken Estrogen Receptor (ERa), ESR1 (gene 396099) (UniProt P06212); assay: ATG_chERa_XSP2: Attagene TRANS-FACTORIAL Multi-Species (XSP2) HepG2 Assay for chicken Estrogen Receptor (ERa) (AID 2283817);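 also: actives raise reporter signal above DMSO so AC50 reflects ER activation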
# Method in brief: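 HepG2 cells transiently transfected with multiplexed GAL4-UAS reporter units expressing chimeric chicken ERa-Gal4; 24 h compound exposure. Reporter mRNA measured by RT-PCR with 6-FAM labelling, HpaI digestion and capillary electrophoresis; gain-of-signal fitted versus DMSO.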
# [7] = tested on: zebrafish Estrogen Receptor (ER2a), gene 317734; assay: ATG_zfER2a_XSP2: Attagene TRANS-FACTORIAL Multi-Species (XSP2) HepG2 Assay for zebrafish Estrogen Receptor (ER2a) (AID 2283818);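 also: hits raise reporter mRNA so AC50 reflects activation of zebrafish ER2a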
# Method in brief: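 HepG2 cells transiently transfected with GAL4-UAS reporter units and chimeric zebrafish ER2a-Gal4, exposed 24 h; medium contains 3 nM 6-alpha-fluorotestosterone and 1.5 nM norgestrel. Reporter mRNA quantified by RT-PCR, HpaI digestion, capillary electrophoresis; gain versus DMSO.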
# [8] = ATG_XTT_Cytotoxicity_XSP1: Cytotoxicity Assessment in the Attagene TRANS-FACTORIAL Multi-Species (XSP1) HepG2 Assay (AID 2283810)
# Method in brief: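 XTT viability readout taken at 24 hours post-dosing in HepG2 liver cells co-treated with 3 nM 6-alpha-fluorotestosterone. Signal loss relative to DMSO controls reflects cytotoxicity.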
# [9] = tested on: turtle Androgen Receptor (AR), gene 101947425; assay: ATG_trAR_XSP2: Attagene TRANS-FACTORIAL Multi-Species (XSP2) HepG2 Assay for turtle Androgen Receptor (AR) (AID 2283815)
# Method in brief: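 HepG2 cells transiently transfected with GAL4-UAS reporter units for chimeric NR-Gal4 receptors; 24 h dosing in presence of 3 nM 6-alpha-fluorotestosterone and 1.5 nM norgestrel. Reporter mRNA by RT-PCR and capillary electrophoresis, gain of signal versus DMSO.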
# [10] = tested on: chicken Androgen Receptor (AR), gene 422165; assay: ATG_chAR_XSP2: Attagene TRANS-FACTORIAL Multi-Species (XSP2) HepG2 Assay for chicken Androgen Receptor (AR) (AID 2283819);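 also: hits raise reporter mRNA above DMSO so potency is for activation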
# Method in brief: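 HepG2 cells transiently transfected with chicken AR–GAL4 chimeric reporter constructs, stimulated with 3 nM 6-alpha-fluorotestosterone plus 1.5 nM norgestrel, dosed 24 h. Reporter mRNA quantified by RT-PCR and capillary electrophoresis; gain of signal fitted versus DMSO.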
# Sequence of chicken Estrogen Receptor (ERa), ESR1 (gene 396099) (P06212 whole entry, looked up, the tested form may be a part): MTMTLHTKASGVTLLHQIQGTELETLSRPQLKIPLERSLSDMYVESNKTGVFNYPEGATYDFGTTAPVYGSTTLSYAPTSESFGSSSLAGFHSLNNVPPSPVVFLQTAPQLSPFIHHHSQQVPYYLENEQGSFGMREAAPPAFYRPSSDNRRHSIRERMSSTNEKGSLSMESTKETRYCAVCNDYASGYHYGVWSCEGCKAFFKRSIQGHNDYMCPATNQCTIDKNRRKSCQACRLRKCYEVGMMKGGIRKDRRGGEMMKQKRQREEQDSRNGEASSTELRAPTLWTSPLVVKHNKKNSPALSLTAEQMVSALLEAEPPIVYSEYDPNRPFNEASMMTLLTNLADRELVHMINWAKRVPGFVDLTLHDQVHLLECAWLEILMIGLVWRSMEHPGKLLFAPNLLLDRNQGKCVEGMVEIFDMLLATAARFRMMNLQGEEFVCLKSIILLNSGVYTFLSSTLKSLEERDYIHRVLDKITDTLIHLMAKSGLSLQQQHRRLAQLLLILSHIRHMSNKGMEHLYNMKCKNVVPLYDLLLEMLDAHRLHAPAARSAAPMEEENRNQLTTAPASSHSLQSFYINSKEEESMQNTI
# Sequence of Estrogen receptor beta (Homo sapiens) (Q92731 whole entry, looked up, the tested form may be a part): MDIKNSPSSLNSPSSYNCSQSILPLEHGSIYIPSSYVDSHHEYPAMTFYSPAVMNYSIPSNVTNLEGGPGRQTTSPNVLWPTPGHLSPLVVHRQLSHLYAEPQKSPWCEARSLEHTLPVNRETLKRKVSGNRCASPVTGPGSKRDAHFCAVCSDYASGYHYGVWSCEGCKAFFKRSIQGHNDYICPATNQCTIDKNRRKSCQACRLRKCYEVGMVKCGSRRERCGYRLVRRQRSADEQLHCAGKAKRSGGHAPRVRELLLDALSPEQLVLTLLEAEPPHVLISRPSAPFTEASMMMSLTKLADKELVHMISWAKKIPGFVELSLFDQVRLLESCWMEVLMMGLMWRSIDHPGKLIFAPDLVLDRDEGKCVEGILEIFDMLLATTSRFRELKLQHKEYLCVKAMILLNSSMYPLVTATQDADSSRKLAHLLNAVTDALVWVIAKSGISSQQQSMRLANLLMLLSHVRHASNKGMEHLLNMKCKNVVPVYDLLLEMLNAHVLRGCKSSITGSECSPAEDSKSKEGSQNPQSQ
# Sequence of zebrafish Estrogen Receptor (ER1), esr1 (gene 259252) (P57717 whole entry, looked up, the tested form may be a part): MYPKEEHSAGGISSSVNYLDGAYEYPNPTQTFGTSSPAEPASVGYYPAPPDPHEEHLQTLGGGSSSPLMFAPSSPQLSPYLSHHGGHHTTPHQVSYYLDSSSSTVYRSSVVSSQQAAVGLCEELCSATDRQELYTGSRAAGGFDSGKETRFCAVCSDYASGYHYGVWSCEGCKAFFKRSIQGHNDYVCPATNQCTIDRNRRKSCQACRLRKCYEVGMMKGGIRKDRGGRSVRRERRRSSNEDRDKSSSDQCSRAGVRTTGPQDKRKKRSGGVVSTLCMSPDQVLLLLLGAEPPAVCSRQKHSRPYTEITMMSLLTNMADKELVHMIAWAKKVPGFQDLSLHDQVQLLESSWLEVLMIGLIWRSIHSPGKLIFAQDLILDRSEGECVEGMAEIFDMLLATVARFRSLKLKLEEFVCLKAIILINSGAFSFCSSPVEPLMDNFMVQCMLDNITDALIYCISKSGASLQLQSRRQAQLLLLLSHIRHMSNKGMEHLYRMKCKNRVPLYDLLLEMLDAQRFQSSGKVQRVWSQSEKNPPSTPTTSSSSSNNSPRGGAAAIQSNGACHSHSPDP
# Sequence of GAL4 Transcription Factor (Internal Marker), GAL4 (gene 855828) (P04386 whole entry, looked up, the tested form may be a part): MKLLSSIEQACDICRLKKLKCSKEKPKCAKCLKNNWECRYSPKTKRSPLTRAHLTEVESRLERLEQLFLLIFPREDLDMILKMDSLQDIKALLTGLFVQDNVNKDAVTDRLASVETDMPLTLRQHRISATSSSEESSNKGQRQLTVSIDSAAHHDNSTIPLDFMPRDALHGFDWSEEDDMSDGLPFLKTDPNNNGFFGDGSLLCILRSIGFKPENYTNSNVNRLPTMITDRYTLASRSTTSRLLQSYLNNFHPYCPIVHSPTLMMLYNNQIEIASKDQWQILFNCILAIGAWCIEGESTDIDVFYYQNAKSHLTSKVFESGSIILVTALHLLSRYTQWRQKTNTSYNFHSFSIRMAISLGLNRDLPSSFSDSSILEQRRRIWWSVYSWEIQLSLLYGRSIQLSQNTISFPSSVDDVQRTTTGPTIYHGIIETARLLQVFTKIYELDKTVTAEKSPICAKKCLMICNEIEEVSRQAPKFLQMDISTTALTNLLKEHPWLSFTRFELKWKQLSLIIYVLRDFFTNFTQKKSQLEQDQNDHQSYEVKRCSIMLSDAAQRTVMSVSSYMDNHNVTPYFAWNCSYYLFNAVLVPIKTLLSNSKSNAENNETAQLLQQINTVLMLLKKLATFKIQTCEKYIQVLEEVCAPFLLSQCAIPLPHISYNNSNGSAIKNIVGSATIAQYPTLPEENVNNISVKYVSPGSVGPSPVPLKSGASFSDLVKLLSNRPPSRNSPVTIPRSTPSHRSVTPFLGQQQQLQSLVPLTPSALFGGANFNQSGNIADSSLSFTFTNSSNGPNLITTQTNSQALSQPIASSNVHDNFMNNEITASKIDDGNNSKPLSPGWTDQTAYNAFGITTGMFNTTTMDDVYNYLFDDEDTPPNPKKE
compound,measurement,setting,value
COc1ccc(C(=CC(=O)N2CCOCC2)c2ccc(Cl)cc2)cc1OC,outcome,[1],inactive
same,outcome,[2],inactive
same,outcome,[3],inactive
same,outcome,[4],inactive
same,AC50,[5],58.2 µM (active)
same,outcome,[5],inactive
same,outcome,[6],inactive
same,outcome,[7],inactive
Nc1c(Cl)cc([N+](=O)[O-])cc1Cl,outcome,[2],inactive
same,outcome,[3],inactive
same,outcome,[4],inactive
same,outcome,[5],inactive
same,AC50,[6],26.8 µM (active)
same,outcome,[6],inactive
same,outcome,[7],inactive
CCCOCC(=Nc1ccc(Cl)cc1C(F)(F)F)n1ccnc1,AC50,[8],100 µM (active)
same,outcome,[1],inactive
same,outcome,[3],inactive
same,outcome,[5],inactive
same,outcome,[6],inactive
same,outcome,[7],inactive
C#CCC1=C(C)C(OC(=O)C2C(C=C(C)C)C2(C)C)CC1=O (configuration not stated),outcome,[8],inactive
same,outcome,[1],inactive
same,outcome,[3],inactive
same,outcome,[5],inactive
same,outcome,[7],inactive
CCc1cccc(C)c1N(C(=O)CCl)C(C)COC (configuration not stated),outcome,[8],inactive
same,outcome,[1],inactive
same,outcome,[2],inactive
same,outcome,[3],inactive
same,outcome,[4],inactive
same,outcome,[9],inactive
same,outcome,[5],inactive
same,outcome,[6],inactive
same,outcome,[10],inactive
CCOP(=O)(NC(C)C)Oc1ccc(SC)c(C)c1 (configuration not stated),outcome,[1],inactive
same,AC50,[2],100 µM (active) and 52.6 µM (active)
same,outcome,[3],inactive
same,outcome,[4],inactive
same,outcome,[5],inactive
same,AC50,[6],31.1 µM (active)
same,outcome,[6],inactive
same,AC50,[7],100 µM (active)
same,outcome,[7],inactive
C#CC(C)(C)NC(=O)c1cc(Cl)cc(Cl)c1,outcome,[1],inactive
same,outcome,[2],inactive
same,outcome,[4],inactive
same,AC50,[6],3.34 µM (active)
same,outcome,[7],inactive
CCC(CC)Nc1c([N+](=O)[O-])cc(C)c(C)c1[N+](=O)[O-],outcome,[1],inactive
same,AC50,[2],2.52 µM (active) and 1.7 µM (active)
same,outcome,[3],inactive
same,AC50,[5],7.37 µM (active)
same,outcome,[5],inactive
same,AC50,[6],5.63 µM (active) and 4.3 µM (active)
same,outcome,[7],inactive
CCOP(=S)(OCC)Oc1ccc2c(C)c(Cl)c(=O)oc2c1,outcome,[1],inactive
same,outcome,[2],inactive
same,outcome,[3],inactive
same,outcome,[4],inactive
same,outcome,[6],inactive
same,outcome,[7],inactive
CCC(=O)Nc1ccc(Cl)c(Cl)c1,outcome,[1],inactive
same,outcome,[2],inactive
same,outcome,[5],inactive
same,outcome,[6],inactive
same,outcome,[7],inactive

# Source: PubChem BioAssay (EPA / NIEHS)
